OPRM1-OPRD1 inv: inverse agonists of human mu-delta opioid receptor heterodimerization. cell-based MOR-DOR heterodimer luminescence, inverse agonism. inhibition, % at 9.3 µM. hit rate 0.21% among 340,000. P35372+P41143. AID 504357; in the data active means inhibition above about 22%, passing the limit was not always enough;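 further: 0% = cells with DMSO and 100% = wells without cells with DMSO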
HTR5A inv ctr: HTR5A inverse agonism, opioid heterodimer counter-screen; inhibition, % at 9.3 µM; P47898; HTR5A cell line, luminescence; hit rate 0.083% among 340,000; AID 504634; in the data active means inhibition mostly above about 23%, no sharp cut-off; inactive means mostly below about 18%;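 further: 0% = cells with DMSO and 100% = no-cell wells with DMSO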
HTR5A ag: HTR5A agonism, opioid heterodimer counter-screen. HTR5A agonist assay, luminescence, cell-based. activation, % at 9.3 µM. hit rate 0.61% among 340,000. AID 504692; in the data active means activation mostly above about 9.5%, no sharp cut-off; inactive means mostly below about 7.6%;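 further: 0% = cells with vehicle only and 100% = reference agonist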
OPRM1-OPRD1 ag: OPRM1-OPRD1 heterodimerization agonism; P35372+P41143; cells, luminescence; activation, % at 9.3 µM; hit rate 0.3% among 340,000; AID 504326;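 further: 0% = vehicle-treated cells and 100% = reference agonist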
OPRM1-D1 ag cf: confirmation of human OPRM1-OPRD1 heterodimerization agonists. shares compounds with OPRM1-OPRD1 ag. cells, MOR-DOR heterodimerization, luminescence complementation. activation, % at 9.3 µM. hit rate 45% among 830;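 further: 0% = vehicle-treated cells and 100% = reference agonist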
HTR5A ag counter: HTR5A agonism, opioid heterodimer counter-screen; shares compounds with OPRM1-OPRD1 ag; HTR5A agonist counterscreen, cell luminescence; activation, % at 9.3 µM; hit rate 8% among 830; in the data active means activation above about 17%;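 further: 0% = vehicle-treated cells and 100% = reference agonist response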
* = called active by the depositor; i = inactive; x = no result shown. Sampled rows, rich in hits. Any-hit rate of the full collection: about 1.1%. Unless noted, no stated cut-off is given here; in the data, active means activation above about 18%; inactive means the rest.

SMILES	OPRM1-OPRD1 inv	HTR5A inv ctr	HTR5A ag	OPRM1-OPRD1 ag	OPRM1-D1 ag cf	HTR5A ag counter
Cc1cccc(OCCC(=O)NCC(c2ccccc2)N(C)C)c1 (configuration not stated)	-144	17	3	28*	49*	2
CCOc1ccc(Nc2c3ccccc3nc3ccccc23)cc1	-100	-4	-2	20*	37*	1
CN(C)C(CNC(=O)c1cnc(Cl)c(Cl)c1)c1ccccc1 (configuration not stated)	i	3	-1	353*	374*	0
CCOc1ccc(-c2nnc(SCC(=O)Nc3ccc4c(c3)c3ccccc3n4CC)n2N)cc1	-177	-2	1	33*	24*	19*
COc1ccc(/C=N/NC(=O)CCn2c3ccccc3c3ccccc32)cc1O	-2	9	8	0	x	x
CCOC(=O)C(=CNc1cc(C)ccc1C)C(=O)OCC	-32	-5	-1	6	x	x
O=C(c1ccc(Cl)c(S(=O)(=O)N2CCOCC2)c1)N1CCN(c2ccccc2F)CC1	5	-26	8	-1	x	x
CCc1ccc(NC(=O)N(CCCN2CCOCC2)Cc2cccs2)cc1	-202	-25	9	34*	47*	-4
O=C(Nc1ccccc1Cl)c1ccccc1	8	7	-3	-2	x	x
O=C(Nc1ccccn1)c1cc2cc([N+](=O)[O-])ccc2s1	-303	2	2	61*	31*	4
O=C(COC(=O)CN1C(=O)COc2ccccc21)NC1CCCCC1	7	6	3	-1	x	x
Cc1ccc(NC(=S)NNC(=S)Nc2cccc(C(F)(F)F)c2)cc1	-5	-25	0	1	x	x
COc1ccc(OC)c(NC(=O)COC(=O)Cn2nnc(-c3ccccc3)n2)c1	-6	20	-2	1	x	x
O=C1C(O)=CC(=C(c2ccccc2)c2ccccc2)c2ccccc21	-100	16	-4	20*	-1	-16
CCOC(=O)c1sc2nc(SCC(=O)NCc3ccco3)n(Cc3ccccc3)c(=O)c2c1C	i	2	0	150*	2	3
O=C(/C=C/c1ccccc1[N+](=O)[O-])NCCCn1ccnc1	0	2	-1	0	x	x
Cc1cccc(NCC(=O)N/N=C\c2ccc[nH]2)c1	2	-17	6	0	x	x
COc1ccc(-c2nc(CN3CCC(C(=O)NC4CCCc5ccccc54)CC3)c(C)o2)cc1OC (configuration not stated)	i	5	2	199*	38*	5
Cc1cccc(N2CCN(C(=S)Nc3ccc4nc(N5CCOCC5)cc(C)c4c3)CC2C)c1 (configuration not stated)	-30	5	1	5	x	x
COc1ccc2c(=O)c(-c3cnn(-c4ccccc4)c3)c(C)oc2c1	-8	-16	3	1	x	x
Cc1oc(-c2ccccc2F)nc1CS(=O)CC(=O)NC1CC1 (configuration not stated)	13	-2	4	-3	x	x
CN1CCN(c2ccc(NC(=O)c3ccc(Br)o3)cc2)CC1	-4	3	0	1	x	x
COc1ccc(NC(=O)COC(=O)c2cc(OC)c(OC)cc2NC(=O)c2ccco2)cc1OC	-115	10	-2	23*	12	5
COc1cccc(CC2(CO)CCCN(Cc3ccc(-c4ccco4)cc3)C2)c1 (configuration not stated)	-14	1	-1	3	x	x
CCCCOc1cccc(/C=N/NC(=O)c2csc(C)c2C)c1	-18	-8	-2	3	x	x
SMILES	OPRM1-OPRD1 inv	HTR5A inv ctr	HTR5A ag	OPRM1-OPRD1 ag	OPRM1-D1 ag cf	HTR5A ag counter
CN(C)/C=C1/N=C(c2ccccc2)OC1=O	3	-6	2	-1	x	x
CCN(CC)c1ccc(/C=C2\C(=O)c3ccc(C(=O)O)cc3C2=O)cc1	-107	15	-8	21*	10	-6
Cc1nc(C)c(-c2csc(Nc3cccnc3)n2)s1	-3	-10	-2	1	x	x
CCN(CC)C(=O)[C@H]1C[C@H](CC(=O)NCC23CC4CC(CC(C4)C2)C3)C(=O)N2CCc3c([nH]c4ccc(Cl)cc34)[C@]12C	-5	-12	3	1	x	x
O=C1NC(c2ccc(-c3ccccc3[N+](=O)[O-])o2)C(C(=O)c2ccccc2)C(O)(C(F)(F)F)N1 (configuration not stated)	-64	-15	3	10	x	x
COc1ccc(NC(=O)c2cc3ccccc3o2)cc1S(=O)(=O)N1CCCCC1	-106	-15	4	21*	2	0
CCOCCCNC(=O)c1cc2c(s1)-c1ccccc1SC2	9	-8	2	-2	x	x
O=C(NCCc1ccc(Cl)cc1)C1CCC(CNc2nc(=S)[nH]c3ccccc23)CC1 (configuration not stated)	-175	3	-1	33*	36*	10
Cc1cc(N2CCN(C)CC2)ccc1NC(=O)c1ccc(-c2ccc(Cl)cc2)o1	-136	-5	2	26*	44*	1
O=C(CSc1ccc(Cl)cc1)Nc1cccc(-c2nc3ccccc3[nH]2)c1	-203	-6	2	34*	13	8
CCOC(=O)C1(CCCc2ccccc2)CCN(Cc2cnc(C)s2)CC1	i	3	-1	106*	1	3
CCc1ccc(OCC(=O)Nc2ccc(S(=O)(=O)N3CCCC3)cc2)c(Br)c1	-104	-13	-3	19*	1	-5
O=C(CSc1ccc(Cl)cc1)Nc1ccc(-c2nc3ccccc3[nH]2)cc1	-144	4	13*	32*	171*	6
CCCc1cc(=O)n2[nH]cnc2n1	10	-11	5	-2	x	x
Cc1oc2c(C)c(O)ccc2c(=O)c1-c1cnn(-c2ccccc2)c1	-80	-31	11	18*	17	-1
CCOC(=O)C1(CC2CCCCO2)CCN(Cc2nc3ccccc3[nH]2)CC1 (configuration not stated)	-148	10	-4	29*	27*	3
O=C(NC1CCN(Cc2ccc(Cl)cc2Cl)CC1)c1ccccc1	-86	-23	6	18*	26*	4
Cc1ccc(N2CCN(c3ccc(NCc4nc5ccccc5n4C)cc3)CC2)cc1	i	9	-3	283*	46*	30*
CCN(c1nc(N)c(C(=O)N=C(N)N)nc1Cl)C(C)C	-282	-11	2	51*	95*	-3
O=C1c2[nH]nc(-c3ccccc3O)c2C(c2ccc(F)cc2)N1Cc1ccco1 (configuration not stated)	-100	0	0	20*	10	2
CCOCC(O)CSCc1ccc(Cl)cc1 (configuration not stated)	15	-10	4	-4	x	x
CCOC(=O)C1(CC2CC2)CCN(Cc2cn(C)c3ccccc23)CC1	-125	17	-5	18*	-3	-6
COc1ccc2ccc(=O)oc2c1CC(O)C(C)(C)O (configuration not stated)	13	19	3	-3	x	x

Source: PubChem
